Laboratory results: PubChem BioAssay (NCI)
About 83,000 compounds went through this panel and 20% of them were active in at least one assay; those are over-represented in the sample as a whole.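 Note: values are percent growth. 100 is the growth of untreated cells, values between 100 and 0 indicate rising inhibition; between -100 and 0 indicates cell death.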 Unmarked numbers belong to inactive results. Calls of active or inactive are those of the source. Rule for the calls: active = growth percent below 10; inactive = the rest.

What was measured:
Assay in all cases: NCI-60 one-dose screen, 48 h (100 = growth as untreated, 0 = no growth, -100 = all killed)
Conditions in all cases: 10 µM unless noted
HCT-15 colon = system: HCT-15 colon
HT29 colon = system: HT29 colon
SNB-75 CNS = system: SNB-75 CNS
SNB-19 CNS = system: SNB-19 CNS
U251 CNS = system: U251 CNS
PC-3 prostate = system: PC-3 prostate
SK-MEL-5 melanoma = system: SK-MEL-5 melanoma
UACC-62 melanoma = system: UACC-62 melanoma
SK-MEL-28 melanoma = system: SK-MEL-28 melanoma

Row | SMILES | growth (HCT-15 colon) | growth (HT29 colon) | growth (SNB-75 CNS) | growth (SNB-19 CNS) | growth (U251 CNS) | growth (PC-3 prostate) | growth (SK-MEL-5 melanoma) | growth (UACC-62 melanoma) | growth (SK-MEL-28 melanoma)
1 | O=c1[nH]c(=S)[nH]c2nc[nH]c12 | 99.5% | 103% | 84.6% | 107% | 105% | 96.9% | 110% | 97.6% | 110%
2 | CC(=O)n1c(/C(C#N)=C/c2ccc(N(C)C)cc2)cc2ccccc21 | 23.9% | 9.7% (active) | -6.19% (active) | 35.8% | 36.4% | 39.4% | 29.7% | 26.8% | 60.8%
3 | Clc1ccc2[nH]cc(-c3nc(-c4c[nH]c5ncccc45)cs3)c2c1 | 1.33% (active) | 16.1% | 56.8% | 65.1% | 34.6% | 39.2% | 64.9% | 44.2% | 85.9%
4 | CC1(C)C(=O)/C(=C\c2ccco2)C[C@]2(C)[C@H]3CC[C@@H]4[C@@H](C(=O)/C=C/c5ccco5)CC[C@@]4(C)[C@]3(C)CC[C@@H]12 | 79.6% | 75.7% | 68.1% | 46.8% | 50.7% | 80.4% | -49.9% (active) | 12.5% | 32.1%
5 | C=C(C)[C@@H]1CC[C@]2(C(=O)NNC(=O)c3cccnc3)CC[C@]3(C)[C@H](CC[C@@H]4[C@@]5(C)CCCNC(C)(C)[C@@H]5CC[C@]43C)[C@@H]12 | 62.4% | 11.3% | 80% | 91.2% | 64.6% | 50.3% | 74.4% | 91% | 90%
6 | Nc1c(Cl)cc(N=Nc2ccccc2)cc1Cl | 93% | 100% | 74% | 100% | 94.5% | 96.2% | 94.3% | 57.5% | 106%
7 | CCOC(=O)c1ccc2c(c1)[n+](=O)c(C(=O)C1CCCS1)c(C(F)(F)F)n2[O-] (stereo not drawn) | -72% (active) | -82.4% (active) | -100% (active) | -77.4% (active) | -100% (active) | -75.4% (active) | -96.9% (active) | -80.4% (active) | -93.6% (active)
8 | COC(=O)C(Cc1ccccc1)n1cc(COc2nc(Cl)nc(Nc3ccc(Cl)cc3)n2)nn1 (stereo not drawn) | 91% | 95.5% | 104% | 98.2% | 94.1% | 101% | 103% | 93.1% | 107%
9 | N#CC1=C(N)Oc2ccc3ccccc3c2C1c1ccccc1 (stereo not drawn) | 19.5% | 17.7% | -16.3% (active) | 29.5% | 32.5% | 40.6% | 25.7% | 18.6% | 54.6%
10 | CC(C)(C)n1cc(-c2ccnc(NCCCNS(=O)(=O)c3ccc(Cl)cc3)c2)c(-c2cccc(F)c2)n1 | 9.66% (active) | 27.6% | 76.5% | 80% | 61.7% | 49.7% | 70.7% | 84.6% | 89.4%
11 | C/C(=C(/c1ccccc1)c1ccc(N2C(=O)c3cccc4c(NCc5ccccc5)ccc(c34)C2=O)cc1)c1ccccc1 | 103% | 112% | 94.6% | 96.8% | 99.5% | 82.1% | 99.3% | 80.3% | 107%
12 | CCN1CCN(C(=O)[C@]23CC[C@@H](C)[C@H](C)[C@H]2C2=CC[C@@H]4[C@@]5(C)C/C(=C/c6cccc(OC)c6OC)C(=O)C(C)(C)[C@@H]5CC[C@@]4(C)[C@]2(C)CC3)CC1 | 19.2% | 21.5% | 35.6% | 53.1% | 38.4% | 18.8% | 46.2% | 57.4% | 58.7%
13 | O=C(NO)c1ccc(Cn2c(=O)n(-c3ccccc3)c(=O)c3ccccc32)cc1 | 39.6% | 41% | 20.9% | 33.4% | -3.66% (active) | -7.98% (active) | 16.5% | -24.6% (active) | -1.55% (active)
14 | CCN1CCN(C(=O)[C@@]2(C)CC[C@]3(C)CC[C@]4(C)C(=CC(=O)[C@@H]5[C@@]6(C)CC[C@H](OC7C[C@@H](O)[C@@H](O)C(C)O7)C(C)(C)[C@@H]6CC[C@]54C)[C@@H]3C2)CC1 (stereo partly drawn) | 34.2% | 1.72% (active) | 86.7% | 39% | 10.3% | 42.1% | -5.54% (active) | -69.3% (active) | -7.89% (active)
15 | CC1(C)CC[C@]2(C(=O)NCCNCCN)CC[C@]3(C)C(=CC[C@@H]4[C@@]5(C)CCC(=O)C(C)(C)[C@@H]5CC[C@]43C)[C@@H]2C1 | 27% | -2.78% (active) | 69.8% | 56.1% | -69.7% (active) | 40.9% | 87.6% | -89.3% (active) | 38.6%
16 | C(=C\c1c[nH]c2ccccc12)/c1ccc2ccccc2n1 | 53.9% | 33.4% | 81.1% | 84.4% | 59.7% | 59.3% | 96% | 86.8% | 107%
17 | C/C(=N\NC(=O)C(C)SC(C)C(=O)N/N=C(\C)c1cccnc1)c1cccnc1 (stereo not drawn) | 102% | 94.1% | 89.7% | 110% | 110% | 101% | 98.4% | 101% | 113%
18 | CCN1CCN(C(=O)[C@@]2(C)CC[C@]3(C)CC[C@]4(C)C(=CC(=O)[C@@H]5[C@@]6(C)CC[C@H](OCCC#N)C(C)(C)[C@@H]6CC[C@]54C)[C@@H]3C2)CC1 | 69.5% | 42.6% | 59.9% | 103% | 64.2% | 72.1% | 90.2% | 87.1% | 67.7%
19 | O=c1c(CNc2ccc(S(=O)(=O)Nc3nccs3)cc2)coc2ccccc12 | 99.9% | 101% | 73.8% | 95.4% | 95.4% | 107% | 98.3% | 97.9% | 121%
20 | C=C(C)[C@@H]1CC[C@]2(CN)CC[C@]3(C)[C@H](CC[C@@H]4[C@@](C)(CCCN)[C@H](C(=C)C)CC[C@]43C)[C@@H]12 | 62.8% | 17.9% | 79.8% | 89.5% | 74% | 71.5% | 88.3% | 100% | 100%
21 | C[C@H]1[C@@H]2[C@H]3CC[C@@H]4[C@@]5(C)Cc6c([nH]c7ccccc67)C(C)(C)[C@@H]5CC[C@@]4(C)[C@]3(C)CC[C@]23CO[C@]1(C)[C@@H](C(=O)/C=C/c1ccccn1)C3 | 85.9% | 82.6% | 90.9% | 85.6% | 81.7% | 60.3% | 88.5% | 79% | 97.4%
22 | C#CCN=C[C@]12CC[C@@H](C(=C)C)[C@@H]1[C@H]1CC[C@@H]3[C@@]4(C)CCC(=O)C(C)(C)[C@@H]4CC[C@@]3(C)[C@]1(C)CC2 | 53.2% | 55.7% | 120% | 79% | 62.1% | 24.5% | 25.3% | 37.7% | 81.6%
23 | O=[N+]([O-])c1ccc(/C=N\Nc2ccccc2)cc1 | 65.5% | 96.8% | 81.8% | 104% | 72% | 69% | 98.1% | 3.85% (active) | 97.5%
24 | COc1ccc2nc(-c3c(-c4ccccc4)nc4ncccn34)[nH]c2c1 | 96.5% | 94.1% | 78.1% | 101% | 99.5% | 97.3% | 95.6% | 95.3% | 91.5%
25 | CC1c2ccccc2N(S(=O)(=O)c2ccccc2)C1C (stereo not drawn) | 70.5% | 67.8% | 86% | 91.5% | 88% | 81.4% | 89.2% | 71.6% | 92.1%
26 | Fc1ccc2[nH]cc(-c3nc(-c4c[nH]c5ncccc45)cs3)c2c1 | 20.3% | 21.7% | -17.2% (active) | 63.8% | 43.6% | 43.8% | 52.8% | 48.5% | 89%
27 | O=C1NC(c2ccc(Cl)c(Cl)c2)=C/C1=C\c1ccccc1 | 69% | 87.7% | 63.1% | 80% | 46.1% | 79.2% | 97.3% | 86.7% | 104%
